Assay outcomes from PubChem.
KDM5B inhibitor = KDM5B demethylase inhibition | Q9UGL1 | 220,000 tested, 2.6% active | KDM5B demethylase, FDH-coupled NADH fluorescence (FDH is formaldehyde dehydrogenase) | Potency, µM (highest dose often 57.7 µM), most hits filed as inhibitors; active = well fitted inhibition curve with a large enough effect; also: 0% is about no effect; nearly all actives have a fitted effect of over 70% in size
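Measured: NADH fluorescence change, 30 min, RT. System: KDM5BΔAP 200 nM final, H3K4me3 peptide, α-KG, Fe(II), ascorbate, NAD⁺ plus FDH, pH 7.5 HEPES. Compounds: titrated, 10 min pre-incubation with enzyme.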
An asterisk follows results filed as active; i = inactive; ! = not confirmed by another sample. This excerpt belongs to a sample that is enriched for hits. Potency is read from the fitted curve at half-maximal effect.

SMILES	KDM5B inhibitor
Cc1ccc(-c2noc(C3CCCN3Cc3ccccc3)n2)nn1 (centres undefined)	i
O=C(NC1CCN(c2cc(-c3cccs3)[nH]n2)CC1)c1cc(F)ccc1Cl	i
Cc1ccc(C(=O)N2C[C@H](c3nc(-c4ccccc4)no3)[C@@H](C)C2)cn1	i
O=C(NCc1nnc2ccc(-c3ccccc3)nn12)c1ccncc1	28µM*
Cc1cc2ccccc2n1CC(=O)N(C)Cc1ccc(C(N)=O)cc1	i
COCCCNc1cc(Cl)nc2ccnn12	i
O=C(CCC1CCN(C(=O)c2ccccc2)CC1)NCCc1ccncc1	i
CC(C1CC1)N(C)C(=O)COc1ccc(C#N)cc1 (centres undefined)	i
O=C(Nc1cccc(F)c1)c1ccc2c(c1)CCC2	i
CCCCSCCCNC(=O)CS(=O)Cc1nc(-c2ccc(C)cc2)oc1C (centres undefined)	i
COc1ccccc1-c1cc(C(=O)N(C)C)nn2cccc12	i
Cc1noc2c(-c3cn[nH]c3)cc(-c3cccc(C(F)(F)F)c3)nc12	i
CC(=O)NC[C@@H]1C=C(C)[C@H](CC(=O)O)C[C@H]1C(C)C	i
Cc1ccc(CN2CC[C@H]3C(=O)NCCCCCN(Cc4cccnc4)[C@@H]3C2)o1	i
O=C(CCC1CCN(C(=O)c2ccccc2)CC1)NCCCN1CCCc2ccccc21	10µM*
C=CCN(CC(F)(F)F)C(=O)CCc1c[nH]c2ccccc12	i
CC(C)c1ccc(S(=O)(=O)c2nnn3c2nc(NCc2ccc(F)cc2)c2ccccc23)cc1	i
Cc1ccc(-n2ncc3c2NC(=O)CC32C(=O)N(CC(N)=O)c3ccccc32)cc1C (centres undefined)	i
COCCCNc1nc2c([S+](=O)([O-])c3ccc(OC)cc3)nnn2c2ccccc12	32µM*
O=C(NCC1CC1)c1cc2n(n1)CC(c1ccc3c(c1)OCO3)OC2 (centres undefined)	i
COc1cccc(OCc2nc3c(n2Cc2ccccc2)C(=O)N(Cc2cccc(Cl)c2)CCN3)c1	i
O=C(c1nc(-c2ccccc2)c2ccccn12)N1CCN(c2ncccn2)CC1	i
COCCn1cncc1CNc1nc(C)nc2ncccc12	i
COC[C@@H]1CN(c2ncccn2)C[C@H]1C(=O)NCCn1cccn1	20µM*
CC(C)NC(=O)N[C@H]1C[C@H]2C(=O)NC[C@@H](CCC(=O)NC3CC3)N2C1	i
SMILES	KDM5B inhibitor
COCCCNC(=O)Cn1nc(C)c2ccccc2c1=O	i
Cc1ccc(S(=O)(=O)Nc2nc3ccccc3nc2Nc2ccc(C)c(F)c2)cc1	i
COc1ccc(-c2ccnc3c(-c4ccc(F)cc4)c(C)nn23)cc1OC	i
Cc1cc(-n2c(SCC(=O)NCC3CCCO3)nc3ccsc3c2=O)ccc1F (centres undefined)	i
CO[C@H]1[C@H](NC(=O)c2cc(=O)[nH]c(=O)[nH]2)c2ccccc2C12CCNCC2	i
CCCC(=O)Nc1ccc(C(=O)Nc2ccc3c(c2)nc(CCn2ccnc2C)n3C)cc1	i
Cc1ccc2oc(-c3ccc(C)c(NC(=O)COc4ccccc4)c3)nc2c1	i
CCCn1c(CSc2nnc(C3CC3)n2C2CC2)nc2cc(S(=O)(=O)N(C)C)ccc21	i
Cc1noc(-c2ccn3c(CNC(=O)c4ccoc4)nnc3c2)n1	25µM*
Cc1ccc(C)c(N2CCN(S(=O)(=O)c3c(C)nc4scc(C)n4c3=O)CC2)c1	i
c1ccc(CCc2nnc3sc(-c4c[nH]c5ccccc45)nn23)cc1	i
COCCN1C(=O)c2ccccc2C(C(=O)Nc2ccc(C)cc2Cl)C12CCCC2 (centres undefined)	28µM*
Cc1ccc(C(=O)N/N=C/c2ccncc2)s1	i
CC(C)c1cc(C(=O)N2CC[C@H](N3CCOCC3)[C@H](CCCO)C2)nc(N)n1	i
Cc1ccc([S+](=O)([O-])N2CCC3(CCN(Cc4cccs4)c4ccccc4O3)CC2)cc1	i
CCC(C)(C)C1CCC(NC(=O)Cn2nc(C)c3ccccc3c2=O)CC1 (centres undefined)	i
Cc1ccccc1-c1noc(-c2ccccc2Br)n1	i
Cn1cccc1C(=O)NCC1Cn2cccc2C(=O)N1Cc1ccccc1 (centres undefined)	i
Cc1cc2cc(NS(=O)(=O)c3ccc4ccccc4c3)ccc2[nH]1	i
CC(C)n1c(C2CC(=O)N(c3cccc(C(F)(F)F)c3)C2)nc2ccccc21 (centres undefined)	i
c1ccc(-c2nc3ncccc3[nH]2)cc1	32µM*!
Cc1nnc(-c2cc(-c3ccc([S+](C)(=O)[O-])cc3)ccn2)n1Cc1cccnc1	i
COc1ccc(S(=O)(=O)c2cc3ccccc3oc2=O)cc1	i
O=C(NC1CCCC1)N1CC(Oc2ccccc2-c2nc(-c3ccccc3)no2)C1	28µM*
COC(=O)C1=C(CN2CCN(c3ccccn3)CC2)NC(=O)NC1c1cccc(OC)c1 (centres undefined)	i
SMILES	KDM5B inhibitor
Cc1ccccc1NC(=O)CCc1c[nH]c2ccccc12	i
CN(C)C[C@H]1O[C@@H](CO)[C@@H](O)[C@H]1N1CCN(c2ncccn2)CC1	i
CC(C)(C)NC(=O)COC(=O)c1n[nH]c(=O)c2ccccc12	i
Cc1ccccc1Cc1noc(-c2nc(-c3ccc4c(c3)OCO4)no2)n1	28µM*
O=C(c1ccc2c(c1)OCO2)N1CCC2(CC1)C(=O)Nc1ccccc12	i
CC(C)c1ccc2c(c1)CCCN2C(=O)c1cnc2c(cnn2C(C)C)c1	i
CSCCC(=O)NCc1cccs1	i
Cc1ccc(S(=O)(=O)Oc2ccc3c(C(F)(F)F)cc(=O)oc3c2)c(C)c1	i
CC(NC(=O)CCc1ccccc1)C(=O)N1CCN(c2ccccn2)CC1 (centres undefined)	25µM*
O=C(O)c1ccc(/C=N/NC(=O)C2CC2)cc1	i
CC(NC(=O)C1CCN(S(=O)(=O)c2cccc(OC(F)(F)F)c2)CC1)c1cccnc1 (centres undefined)	i
COCCNC(=O)c1c(C)sc2ccn(Cc3ccc(F)cc3)c(=O)c12	i
O=C(OCc1ccccc1)N1CCC2(CC1)C(=NC1CCCCC1)NC(=O)N2c1cccnc1	28µM*
COC(=O)CNC(=O)c1cc(C(C)(C)C)c2cccn2n1	i
COc1ccc(CCN2CCC(CN(C)Cc3nc(C(C)C)cs3)CC2)cc1	i
Cc1ccc(CC(S)C(=O)O)cc1C (centres undefined)	i
Cc1cc(C)c(CNC(=O)c2cc(-c3ccccc3F)cc3c2OCCN3C(C)C)c(=O)[nH]1	32µM*
O=C(CCc1cc2ccccc2[nH]c1=O)NCCN1CCc2ccccc2C1	i
CCCC1C(c2ccccc2)NC(c2ccccc2)CC1(O)Cc1ccccc1 (centres undefined)	i
Cc1nc2ccc(C(=O)N[C@@H]3COCC[C@@H]3OCc3cscn3)cc2o1	i
CCc1noc(-c2ccn3c(CNC(=O)c4cccc(OC)c4)nnc3c2)n1	28µM*
O=C(c1cc(C2CC2)nc2onc(C3CCCNC3)c12)N1CCC(F)CC1 (centres undefined)	i
